Compound activity (PubChem BioAssay)
rTrxR1 inhibitor: qHTS Assay for Inhibitors of Mammalian Selenoprotein Thioredoxin Reductase 1 (TrxR1): qHTS; Potency, µM (doses to about 114 µM), inactives show at the highest dose activity change, negative = inhibition, most hits filed as inhibitors; recombinant rTrxR1, NADPH fluorescence consumption, selenite substrate; Thioredoxin reductase 1, cytoplasmic (Rattus norvegicus), O89049; 390,000 compounds, 1% hits; further: nearly all actives have a fitted effect of over 65% in size
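Rat TrxR1 (90 nM in the dispensed reagent) was pre-reduced with 400 uM NADPH for 5 min at room temperature, then incubated with compound for 15 min. After 400 uM selenite was added, NADPH fluorescence (Ex 340/Em 450 nm) was followed for 8 min.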
RGS4 inh: Inhibitors of Regulator of G Protein Signaling (RGS) 4: qHTS; Regulator of G-protein signaling 4 (Homo sapiens), P49798; Transcreener GDP fluorescence polarization, RGS4-accelerated GTP hydrolysis; Potency, µM (titrated, usually from 114 µM), for the others: top-dose activity change, negative = inhibition, hits mostly inhibitors; 390,000 compounds, 0.039% hits; further: nearly all actives have a fitted effect of over 75% in size
Target sequence (P49798 whole entry, looked up): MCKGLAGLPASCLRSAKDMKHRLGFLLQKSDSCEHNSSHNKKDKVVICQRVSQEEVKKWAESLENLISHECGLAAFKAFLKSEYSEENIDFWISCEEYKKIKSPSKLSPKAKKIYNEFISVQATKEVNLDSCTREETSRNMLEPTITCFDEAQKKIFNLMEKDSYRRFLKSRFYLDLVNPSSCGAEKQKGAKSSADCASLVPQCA
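MLSMR compounds (23 nl, pin-transferred) preincubated 10 min at room temperature with a 500nM (2x) first reagent, then RGS4 at 900nM (2x) plus Transcreener GDP mix added; fluorescence polarization (620/688 nm) read before and after 90 min at 30 °C.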
Eya2 inh: qHTS Assay for Inhibitors of the Phosphatase Activity of Eya2; recombinant Eya2, OMFP fluorescence dephosphorylation (OMFP is methylfluorescein phosphate); Potency, µM (series often up to 76.9 µM), for the others: at the highest dose activity, negative = inhibition, hits mostly inhibitors; 330,000 compounds, 0.006% hits
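Eya2 protein (added as 0.2 uM solution) was preincubated with compound for 10 min at ambient temperature in 50 mM HEPES pH 7.5, 50 mM NaCl, 5 uM MgCl2, 0.05% BSA, 1 mM DTT. OMFP (added at 50 uM) then reacted 10 min; fluorescence read at 485/525 nm.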
USP2a inh: qHTS Assay for Inhibitors of Ubiquitin-specific Protease USP2a Using CHOP2 as the Reporter | Ubiquitin carboxyl-terminal hydrolase 2 (Homo sapiens), O75604 | USP2 core, Ub-CHOP2 coupled fluorogenic reporter, 485/531 | Potency, µM (titrated, usually from 38.3 µM), for inactives: top-dose activity change, negative = inhibition, actives largely listed as inhibitors | 330,000 compounds, 0.01% hits;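 further: plate controls were DMSO wells for no effect and full inhibition by NEM control for full effect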
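USP2 core (10nM final) preincubated 30min RT with compound in 20mM Tris-HCl pH 8.0, 2mM CaCl2, 2mM beta-mercaptoethanol, 0.05% CHAPS; 25nM Ub-CHOP2 plus 25nM reporter substrate added, fluorescence (Ex485/Em531) read after 60min.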
TrxR1 substrate: qHTS Assay for Substrates of Mammalian Selenoprotein Thioredoxin Reductase 1 (TrxR1): qHTS | Thioredoxin reductase 1, cytoplasmic (Rattus norvegicus), O89049 | purified TrxR1 substrate turnover, NADPH consumption readout | Potency, µM (titrated, usually from 114 µM), for the others: top-dose activity change, negative = substrate turnover | 390,000 compounds, 0.01% hits | AID 588456, 2011; further: nearly all actives have a fitted effect of over 50% in size
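Rat TrxR1, dispensed at 90 nM, was prereduced with 400 uM NADPH (final) for 5 min at ~22 deg C, then incubated with compound 15 min before 400 uM selenite. A first-read NADPH fluorescence drop versus no-compound background flagged substrates.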
GALK inh: qHTS Assay for Inhibitors of Human Galactokinase (GALK) | P51570 | Purified GALK, Kinase-Glo residual ATP luminescence | Potency, µM (top dose mostly 57.5 µM), for inactives: at the highest dose activity change, negative = inhibition, actives largely listed as inhibitors | 270,000 compounds, 0.007% hits
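Compounds were pin-transferred into ATP buffer (35 uM final), then GALK plus galactose (5 nM, 100 uM final) was added. After 1 h at room temperature, Kinase-Glo Plus was added and luminescence read after 10 min.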
The depositor's hits bear a star; ? = inconclusive; nt = no result shown; [ ] = dose if it differs, or a comment. A selection: hits, their analogues and other compounds. The true share with any hit is near 1%. The call rests on the fitted dose curve; in most records, active means well fitted curve in the direction sought with a large enough effect; inconclusive means small, poorly fitted or top-dose-only effect, or another doubt; inactive means no such curve, though single readings can be large; an effect the other way counts as inactive or inconclusive. Unless noted, on the % scale 0 is the no-effect control and ±100 the full control effect; potency means the concentration at half of the fitted maximal effect.

SMILES | rTrxR1 inhibitor | RGS4 inh | Eya2 inh | USP2a inh | TrxR1 substrate | GALK inh
CCCSc1nc(O)c(C(c2ccc(OC)c(O)c2)c2c(O)nc(SCCC)n(C)c2=O)c(=O)n1C | 11.2µM* | ? | 15.0% | -2.7% | 9.2%[57.1 µM] | 1.0%
Cc1nc([N+](=O)[O-])c(N2CCOCC2)n1Cc1ccccc1 | 6.6% | 18.6% | ? | -1.2% | -8.5% | 0.3%
Cc1c(C)c(C)c(/C=C/c2ccnc3ccccc23)c(C)c1C | 10.5% | nt | nt | nt | 0.9% | nt
O=[N+]([O-])c1c(NCCCO)cc(Sc2ccc(Cl)cc2)c2nonc12 | 2.82µM* | -28.2% | -5.7% | 3.5% | -5.1% | -2.0%
O=C(/C=C/c1ccco1)NCC(=O)N/N=C/c1ccc([N+](=O)[O-])cc1 | 44.7µM* | ? | 6.8% | 1.8% | -9.6% | 1.2%
COc1ccc(NC(=O)c2cccc3c2C(=O)N(C2CCCCC2)C3)cc1 | 20.8% | -2.6% | 0.8% | 1.8% | 6.2% | 4.8%
COc1ccc(/C=C2/C(=O)ON=C2c2ccccc2)cc1OC | 31.6µM* | ? | 0.7% | -2.0% | 7.5% | 0.5%
CC(C)NS(=O)(=O)c1cc(C(F)(F)F)ccc1/C=C/C(=O)O | ? | nt | nt | nt | 2.4% | nt
CN(C)c1ccc(/C=C2\NC(=O)NC2=O)cc1 | -3.4% | nt | nt | nt | -14.1% | nt
Cc1ccc2ccc(C(Nc3ccccn3)c3ccccc3)c(O)c2n1 (stereo not drawn) | ? | -22.1% | -5.2% | -2.2% | 0.1% | 2.0%
COc1ccc(-n2c(=O)c3c4c(sc3n(CC(=O)N3CCCCC3C)c2=O)CCC4)c(OC)c1 (stereo not drawn) | 6.0% | -20.2% | nt | nt | 2.7% | nt
Cc1ccc(S(=O)(=O)/N=C2/C=C(C3C(=O)CC(C)(C)CC3=O)C(=O)c3ccccc32)cc1 | 17.8µM* | ? | -20.0% | -2.1% | -6.9% | -0.3%
CC(=O)c1c(C)[nH]c2ccc(OCC(O)CNCCc3ccccc3)cc12 (stereo not drawn) | -22.5% | nt | nt | nt | -5.2% | nt
N#C/C(=C/c1ccc(N2CCCCCC2)o1)c1ccc(F)cc1 | 5.01µM* | -55.4%[11.4 µM] | nt | nt | 10.6%[57.1 µM] | nt
CC(=O)Nc1ccc(NC(=O)c2nc(S(=O)(=O)Cc3ccc(F)cc3)ncc2Cl)cc1 | 1.26µM* | -35.9% | nt | nt | -1.7% | nt
Cc1ccc2c(c1)ncc[n+]2CC(=O)c1ccc(F)cc1 | -7.6% | nt | nt | nt | -0.4% | nt
O=C(CSc1nnc(-c2ccccn2)n1Cc1ccco1)c1ccc(Cl)cc1 | ? | -12.6% | -3.2% | -1.8% | -3.5% | 1.2%
COc1ccccc1NC(c1cccnc1)c1ccc2cccnc2c1O (stereo not drawn) | 0.708µM* | ? | -1.4% | 0.9% | -6.2% | 0.6%
CCOC(=O)CCCCC(=O)c1[nH]c(=O)[nH]c1CSc1nc2ccccc2[nH]1 | 3.16µM* | -6.9% | -3.4% | 3.9% | -1.9% | -2.5%
O=C(/C=C/c1ccco1)NC(=S)Nc1ccc(C(=O)O)cc1 | 39.8µM* | ? | 1.6% | -5.9% | -12.9% | 2.4%
CCCN(CCC)CC(O)CN(c1ccccc1)S(=O)(=O)c1ccc(C)cc1 (stereo not drawn) | 11.6%[57.1 µM] | 12.0% | -8.6% | 0.6% | 3.4%[57.1 µM] | 1.5%
O=C(N/N=C\c1ccc([N+](=O)[O-])o1)c1cncc(Br)c1 | 22.4µM* | -23.9% | 1.0% | -1.2% | 2.0%[57.1 µM] | 5.6%
